Legend:
Experiment in all cases: DAPPL (digital affinity profiling via proximity ligation, sequencing); 10 mM Tris-HCl pH 7.5, 50 mM NaCl, 1 mM DTT, 4% glycerol, room temperature, 30 min; GST-TFs on glutathione beads, 16-mer random dsDNA library, 0.1% formaldehyde crosslink after washing; high values mean tight binding
[1] = target: T1, FLI1 (Homo sapiens, UniProt Q01543 1-452); conditions: protein: recombinant; tags: N-terminal GST; dsDNA, one strand shown
T1 sequence: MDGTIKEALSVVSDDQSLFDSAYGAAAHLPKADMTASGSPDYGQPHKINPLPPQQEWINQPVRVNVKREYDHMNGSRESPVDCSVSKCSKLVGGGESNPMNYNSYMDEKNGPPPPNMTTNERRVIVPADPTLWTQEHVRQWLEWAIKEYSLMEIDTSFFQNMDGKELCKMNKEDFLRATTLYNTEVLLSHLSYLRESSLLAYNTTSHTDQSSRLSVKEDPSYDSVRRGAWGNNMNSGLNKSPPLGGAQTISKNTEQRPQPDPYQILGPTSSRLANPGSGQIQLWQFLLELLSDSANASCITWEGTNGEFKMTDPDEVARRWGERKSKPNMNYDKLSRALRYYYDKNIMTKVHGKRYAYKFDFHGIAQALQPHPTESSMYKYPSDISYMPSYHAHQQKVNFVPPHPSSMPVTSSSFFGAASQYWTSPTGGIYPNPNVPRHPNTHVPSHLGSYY
Procedure, shortened: (§1)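 Binding signal is defined as a hexamer's read frequency for one factor over its frequency for the tag-only sample. To obtain reads, GST-fused human transcription factors were expressed in yeast, captured on glutathione beads, barcoded with DNA and pooled with that sample. Pools met 200 nmole of a 16-mer random double-stranded DNA library in Tris/NaCl/DTT/glycerol buffer for 30 min at room temperature before washing, 0.1% formaldehyde crosslinking, proximity ligation (BsaI/T4 ligase, 1 h, 37 °C), PCR and Illumina NextSeq500 sequencing.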

[2] = target: T2, ELK1 (Homo sapiens, UniProt P19419 1-428); conditions: protein: recombinant; tags: N-terminal GST; dsDNA, one strand shown
T2 sequence: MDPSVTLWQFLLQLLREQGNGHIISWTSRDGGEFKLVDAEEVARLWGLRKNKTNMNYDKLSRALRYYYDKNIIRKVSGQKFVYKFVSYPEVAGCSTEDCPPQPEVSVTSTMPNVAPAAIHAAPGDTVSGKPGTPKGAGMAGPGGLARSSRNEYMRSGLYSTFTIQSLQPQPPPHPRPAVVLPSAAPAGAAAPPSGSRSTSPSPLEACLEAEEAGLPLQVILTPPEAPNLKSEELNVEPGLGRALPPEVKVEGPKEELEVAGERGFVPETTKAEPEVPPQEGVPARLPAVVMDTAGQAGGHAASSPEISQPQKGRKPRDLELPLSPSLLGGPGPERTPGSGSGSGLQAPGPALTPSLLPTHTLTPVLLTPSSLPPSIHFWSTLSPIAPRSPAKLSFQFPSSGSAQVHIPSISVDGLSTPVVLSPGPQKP
Procedure, shortened: as §1

[3] = target: T3, GABPA (Homo sapiens, UniProt Q06546 1-454); conditions: protein: recombinant; tags: N-terminal GST; dsDNA, one strand shown
T3 sequence: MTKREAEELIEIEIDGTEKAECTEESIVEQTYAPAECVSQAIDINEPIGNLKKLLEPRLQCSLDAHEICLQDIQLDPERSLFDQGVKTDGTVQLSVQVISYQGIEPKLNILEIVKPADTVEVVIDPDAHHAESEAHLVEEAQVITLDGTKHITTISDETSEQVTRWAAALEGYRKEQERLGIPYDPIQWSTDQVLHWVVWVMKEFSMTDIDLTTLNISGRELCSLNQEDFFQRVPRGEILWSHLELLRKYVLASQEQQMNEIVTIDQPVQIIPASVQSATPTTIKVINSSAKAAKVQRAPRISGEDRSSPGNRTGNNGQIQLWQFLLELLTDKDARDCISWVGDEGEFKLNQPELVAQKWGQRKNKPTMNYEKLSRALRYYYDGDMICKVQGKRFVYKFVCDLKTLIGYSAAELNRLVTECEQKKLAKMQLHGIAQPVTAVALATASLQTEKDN
Procedure, shortened: as §1

[4] = target: T4, ERG (Homo sapiens, UniProt P11308 1-479); conditions: protein: recombinant; tags: N-terminal GST; dsDNA, one strand shown
T4 sequence: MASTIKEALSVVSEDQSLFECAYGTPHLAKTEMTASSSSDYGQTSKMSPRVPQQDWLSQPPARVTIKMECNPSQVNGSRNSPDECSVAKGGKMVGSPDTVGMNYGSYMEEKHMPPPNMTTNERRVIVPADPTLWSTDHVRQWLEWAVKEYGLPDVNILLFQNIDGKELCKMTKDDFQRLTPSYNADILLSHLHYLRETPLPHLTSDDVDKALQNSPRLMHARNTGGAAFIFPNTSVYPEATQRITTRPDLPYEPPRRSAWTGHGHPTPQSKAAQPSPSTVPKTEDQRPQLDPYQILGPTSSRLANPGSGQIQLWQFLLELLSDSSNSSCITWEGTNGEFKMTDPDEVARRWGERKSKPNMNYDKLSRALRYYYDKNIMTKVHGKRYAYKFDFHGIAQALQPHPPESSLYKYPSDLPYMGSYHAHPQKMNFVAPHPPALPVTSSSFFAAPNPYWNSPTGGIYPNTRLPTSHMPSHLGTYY
Procedure, shortened: as §1

[5] = target: ELF1 (Homo sapiens, UniProt P32519 1-619); conditions: protein: recombinant; tags: N-terminal GST; dsDNA, one strand shown
Chain of ELF1 (P32519 whole entry): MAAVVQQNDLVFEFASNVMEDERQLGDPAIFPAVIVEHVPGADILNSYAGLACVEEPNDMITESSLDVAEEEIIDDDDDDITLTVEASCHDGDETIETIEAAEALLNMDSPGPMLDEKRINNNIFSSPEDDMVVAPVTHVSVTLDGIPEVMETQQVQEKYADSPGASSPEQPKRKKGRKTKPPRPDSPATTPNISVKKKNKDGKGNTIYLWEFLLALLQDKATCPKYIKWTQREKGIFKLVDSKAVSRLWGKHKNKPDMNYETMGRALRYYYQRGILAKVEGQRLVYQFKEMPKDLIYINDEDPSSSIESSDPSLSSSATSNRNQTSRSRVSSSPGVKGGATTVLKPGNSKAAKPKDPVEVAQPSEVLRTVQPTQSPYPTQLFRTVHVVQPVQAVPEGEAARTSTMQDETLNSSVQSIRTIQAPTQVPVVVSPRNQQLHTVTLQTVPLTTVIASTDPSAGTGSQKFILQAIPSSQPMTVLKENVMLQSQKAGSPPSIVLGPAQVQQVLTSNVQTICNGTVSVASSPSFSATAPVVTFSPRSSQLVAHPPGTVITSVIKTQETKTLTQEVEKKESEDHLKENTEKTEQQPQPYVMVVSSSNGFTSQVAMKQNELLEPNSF
Procedure, shortened: as §1

[6] = target: T5, EHF (Homo sapiens, UniProt Q9NZC4 1-300); conditions: protein: recombinant; tags: N-terminal GST; dsDNA, one strand shown
T5 sequence: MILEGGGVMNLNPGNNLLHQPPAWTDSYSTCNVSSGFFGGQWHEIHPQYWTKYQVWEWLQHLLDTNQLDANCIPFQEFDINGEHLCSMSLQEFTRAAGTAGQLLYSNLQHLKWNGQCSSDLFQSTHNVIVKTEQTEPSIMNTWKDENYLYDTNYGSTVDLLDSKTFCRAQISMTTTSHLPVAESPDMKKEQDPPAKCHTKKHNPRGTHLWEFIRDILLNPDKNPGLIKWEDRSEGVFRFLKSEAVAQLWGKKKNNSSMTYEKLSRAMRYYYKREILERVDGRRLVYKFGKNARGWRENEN
Procedure, shortened: as §1

[7] = target: SPI1 (Homo sapiens, UniProt P17947 1-270); conditions: protein: recombinant; tags: N-terminal GST; dsDNA, one strand shown
Procedure, shortened: as §1

[8] = target: SPIB (Homo sapiens, UniProt Q01892 1-262); conditions: protein: recombinant; tags: N-terminal GST; dsDNA, one strand shown
Chain of SPIB (Q01892 whole entry): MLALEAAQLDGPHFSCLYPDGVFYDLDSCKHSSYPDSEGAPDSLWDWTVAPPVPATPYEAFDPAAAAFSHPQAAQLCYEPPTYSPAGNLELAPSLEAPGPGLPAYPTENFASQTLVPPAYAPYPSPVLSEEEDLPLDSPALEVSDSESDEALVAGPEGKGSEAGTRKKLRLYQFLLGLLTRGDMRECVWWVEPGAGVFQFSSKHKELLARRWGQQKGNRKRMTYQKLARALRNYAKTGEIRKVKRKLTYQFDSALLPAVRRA
Procedure, shortened: as §1

[9] = target: T6, ELK3 (Homo sapiens, UniProt P41970 1-407); conditions: protein: recombinant; tags: N-terminal GST; dsDNA, one strand shown
T6 sequence: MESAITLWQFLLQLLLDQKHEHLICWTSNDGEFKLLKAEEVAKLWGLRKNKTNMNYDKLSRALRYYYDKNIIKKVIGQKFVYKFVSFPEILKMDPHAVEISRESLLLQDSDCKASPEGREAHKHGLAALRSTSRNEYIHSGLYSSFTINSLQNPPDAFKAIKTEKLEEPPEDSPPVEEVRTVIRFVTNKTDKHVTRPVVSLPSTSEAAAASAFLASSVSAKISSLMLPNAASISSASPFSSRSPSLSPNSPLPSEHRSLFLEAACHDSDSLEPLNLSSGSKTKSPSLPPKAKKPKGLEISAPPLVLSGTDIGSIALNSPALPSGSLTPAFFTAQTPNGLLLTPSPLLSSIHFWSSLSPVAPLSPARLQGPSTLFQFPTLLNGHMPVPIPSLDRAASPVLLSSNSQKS
Procedure, shortened: as §1

[10] = target: T7, FEV (Homo sapiens, UniProt Q99581 1-238); conditions: protein: recombinant; tags: N-terminal GST; dsDNA, one strand shown
T7 sequence: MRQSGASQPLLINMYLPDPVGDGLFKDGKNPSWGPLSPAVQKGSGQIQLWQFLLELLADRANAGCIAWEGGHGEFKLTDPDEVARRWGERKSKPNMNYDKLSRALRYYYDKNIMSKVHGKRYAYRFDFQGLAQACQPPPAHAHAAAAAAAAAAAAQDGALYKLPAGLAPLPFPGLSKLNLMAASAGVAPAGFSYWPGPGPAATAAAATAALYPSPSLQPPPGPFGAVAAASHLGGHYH
Procedure, shortened: as §1

[11] = target: ETV5 (Homo sapiens, UniProt P41161 1-510); conditions: protein: recombinant; tags: N-terminal GST; dsDNA, one strand shown
Chain of ETV5 (P41161 whole entry): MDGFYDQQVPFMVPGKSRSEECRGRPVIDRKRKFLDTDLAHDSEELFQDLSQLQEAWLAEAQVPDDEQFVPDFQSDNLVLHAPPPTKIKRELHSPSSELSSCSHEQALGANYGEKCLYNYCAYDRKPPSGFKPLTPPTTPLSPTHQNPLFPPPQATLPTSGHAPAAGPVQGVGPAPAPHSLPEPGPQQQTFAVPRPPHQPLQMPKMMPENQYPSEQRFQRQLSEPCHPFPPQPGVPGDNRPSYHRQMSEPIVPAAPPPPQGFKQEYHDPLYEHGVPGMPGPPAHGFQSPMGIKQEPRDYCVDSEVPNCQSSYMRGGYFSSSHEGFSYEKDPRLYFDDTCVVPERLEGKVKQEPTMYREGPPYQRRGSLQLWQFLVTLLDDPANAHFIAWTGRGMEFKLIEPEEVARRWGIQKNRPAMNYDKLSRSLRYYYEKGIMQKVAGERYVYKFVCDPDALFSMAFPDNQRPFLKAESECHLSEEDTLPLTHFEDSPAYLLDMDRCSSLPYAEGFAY
Procedure, shortened: as §1

[12] = target: HSF1 (Homo sapiens, UniProt Q00613 1-529); conditions: protein: recombinant; tags: N-terminal GST; chain copies: 3; dsDNA, one strand shown
Chain of HSF1 (Q00613 whole entry): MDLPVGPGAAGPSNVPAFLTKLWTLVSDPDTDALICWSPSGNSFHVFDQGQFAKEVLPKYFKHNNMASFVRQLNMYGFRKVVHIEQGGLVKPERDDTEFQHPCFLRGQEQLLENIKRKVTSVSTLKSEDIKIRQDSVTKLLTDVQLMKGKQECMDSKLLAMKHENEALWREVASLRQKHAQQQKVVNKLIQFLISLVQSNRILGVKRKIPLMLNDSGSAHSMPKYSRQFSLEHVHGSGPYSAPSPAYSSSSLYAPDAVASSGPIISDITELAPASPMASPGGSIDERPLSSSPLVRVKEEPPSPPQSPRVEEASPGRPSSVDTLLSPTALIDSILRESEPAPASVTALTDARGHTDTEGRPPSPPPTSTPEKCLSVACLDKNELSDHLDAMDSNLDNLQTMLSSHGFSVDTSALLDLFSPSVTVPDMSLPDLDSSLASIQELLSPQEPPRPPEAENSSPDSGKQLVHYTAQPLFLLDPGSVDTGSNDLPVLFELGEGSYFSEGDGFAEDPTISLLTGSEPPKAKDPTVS
Procedure, shortened: as §1

[13] = target: T8, SPIC (Homo sapiens, UniProt Q8N5J4 1-248); conditions: protein: recombinant; tags: N-terminal GST; dsDNA, one strand shown
T8 sequence: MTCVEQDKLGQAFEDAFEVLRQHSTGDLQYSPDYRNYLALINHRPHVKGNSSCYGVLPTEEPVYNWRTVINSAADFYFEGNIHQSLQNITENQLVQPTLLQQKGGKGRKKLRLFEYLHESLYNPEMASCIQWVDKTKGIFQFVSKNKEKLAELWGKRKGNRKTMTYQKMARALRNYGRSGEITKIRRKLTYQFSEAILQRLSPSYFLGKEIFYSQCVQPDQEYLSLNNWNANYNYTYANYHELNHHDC
Procedure, shortened: as §1

[14] = target: ELF4 (Homo sapiens, UniProt Q99607 1-663); conditions: protein: recombinant; tags: N-terminal GST; dsDNA, one strand shown
Chain of ELF4 (Q99607 whole entry): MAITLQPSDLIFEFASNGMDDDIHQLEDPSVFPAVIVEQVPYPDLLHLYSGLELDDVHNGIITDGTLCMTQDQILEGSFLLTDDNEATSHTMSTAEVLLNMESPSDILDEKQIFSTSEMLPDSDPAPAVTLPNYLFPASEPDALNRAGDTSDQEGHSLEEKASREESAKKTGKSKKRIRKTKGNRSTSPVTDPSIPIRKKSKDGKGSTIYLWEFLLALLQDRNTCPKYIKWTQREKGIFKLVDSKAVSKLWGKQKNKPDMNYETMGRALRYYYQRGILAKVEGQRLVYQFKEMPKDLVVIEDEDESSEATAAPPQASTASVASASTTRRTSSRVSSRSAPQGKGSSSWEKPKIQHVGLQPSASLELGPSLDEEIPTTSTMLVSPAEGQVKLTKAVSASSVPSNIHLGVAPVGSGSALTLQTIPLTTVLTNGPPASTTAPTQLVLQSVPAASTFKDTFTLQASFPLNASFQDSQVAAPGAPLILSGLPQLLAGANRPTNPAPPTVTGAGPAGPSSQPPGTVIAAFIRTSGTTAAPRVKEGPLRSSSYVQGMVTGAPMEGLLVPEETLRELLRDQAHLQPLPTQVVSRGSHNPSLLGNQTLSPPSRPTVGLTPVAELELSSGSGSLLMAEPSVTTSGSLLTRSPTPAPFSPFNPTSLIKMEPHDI
Procedure, shortened: as §1

[15] = target: T9, ELK4 (Homo sapiens, UniProt P28324-2 1-405); conditions: protein: recombinant; tags: N-terminal GST; dsDNA, one strand shown
T9 sequence: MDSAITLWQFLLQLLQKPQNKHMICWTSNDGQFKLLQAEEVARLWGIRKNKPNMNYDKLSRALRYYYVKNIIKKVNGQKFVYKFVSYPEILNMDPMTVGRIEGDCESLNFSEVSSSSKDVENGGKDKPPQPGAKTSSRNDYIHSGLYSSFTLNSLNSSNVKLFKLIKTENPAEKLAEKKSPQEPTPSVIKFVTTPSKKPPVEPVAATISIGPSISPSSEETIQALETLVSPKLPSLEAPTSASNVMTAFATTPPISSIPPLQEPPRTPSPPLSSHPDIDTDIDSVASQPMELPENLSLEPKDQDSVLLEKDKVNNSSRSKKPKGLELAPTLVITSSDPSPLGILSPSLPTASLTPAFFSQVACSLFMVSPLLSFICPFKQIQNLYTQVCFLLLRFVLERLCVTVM
Procedure, shortened: as §1

[16] = target: T10, ETV2 (Homo sapiens, UniProt O00321 1-342); conditions: protein: recombinant; tags: N-terminal GST; dsDNA, one strand shown
T10 sequence: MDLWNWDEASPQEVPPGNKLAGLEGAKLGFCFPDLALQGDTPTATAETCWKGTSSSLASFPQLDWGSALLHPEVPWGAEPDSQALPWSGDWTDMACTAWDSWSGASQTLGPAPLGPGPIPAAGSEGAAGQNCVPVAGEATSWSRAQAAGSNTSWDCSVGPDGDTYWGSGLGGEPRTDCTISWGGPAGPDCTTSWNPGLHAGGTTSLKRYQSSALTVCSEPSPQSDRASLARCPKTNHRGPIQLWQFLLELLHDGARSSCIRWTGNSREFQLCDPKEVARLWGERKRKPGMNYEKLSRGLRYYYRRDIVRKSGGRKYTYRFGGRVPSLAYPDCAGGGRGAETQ
Procedure, shortened: as §1

[17] = target: T11, ELF3 (Homo sapiens, UniProt P78545 1-371); conditions: protein: recombinant; tags: N-terminal GST; dsDNA, one strand shown
T11 sequence: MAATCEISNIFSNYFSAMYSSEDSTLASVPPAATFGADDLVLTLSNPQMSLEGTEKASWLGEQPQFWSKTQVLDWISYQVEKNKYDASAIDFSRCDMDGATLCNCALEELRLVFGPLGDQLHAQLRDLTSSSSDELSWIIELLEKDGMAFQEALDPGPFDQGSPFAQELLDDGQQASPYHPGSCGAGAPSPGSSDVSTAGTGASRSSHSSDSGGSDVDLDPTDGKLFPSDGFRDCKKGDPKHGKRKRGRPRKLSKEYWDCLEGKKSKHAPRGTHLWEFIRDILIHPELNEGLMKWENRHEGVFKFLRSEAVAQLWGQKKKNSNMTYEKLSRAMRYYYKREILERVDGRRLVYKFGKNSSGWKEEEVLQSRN
Procedure, shortened: as §1

[18] = target: CRX (Homo sapiens, UniProt O43186 1-299); conditions: protein: recombinant; tags: N-terminal GST; dsDNA, one strand shown
Chain of CRX (O43186 whole entry): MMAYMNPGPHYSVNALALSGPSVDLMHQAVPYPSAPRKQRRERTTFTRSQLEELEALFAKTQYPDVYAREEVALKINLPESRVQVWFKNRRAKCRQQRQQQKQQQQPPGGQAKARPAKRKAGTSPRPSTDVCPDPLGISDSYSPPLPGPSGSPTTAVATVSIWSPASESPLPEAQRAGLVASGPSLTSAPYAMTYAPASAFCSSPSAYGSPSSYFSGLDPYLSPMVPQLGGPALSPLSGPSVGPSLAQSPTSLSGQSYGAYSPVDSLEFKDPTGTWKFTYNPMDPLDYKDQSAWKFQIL
Procedure, shortened: as §1

[19] = target: ETV1 (Homo sapiens, UniProt P50549 1-477); conditions: protein: recombinant; tags: N-terminal GST; dsDNA, one strand shown
Chain of ETV1 (P50549 whole entry): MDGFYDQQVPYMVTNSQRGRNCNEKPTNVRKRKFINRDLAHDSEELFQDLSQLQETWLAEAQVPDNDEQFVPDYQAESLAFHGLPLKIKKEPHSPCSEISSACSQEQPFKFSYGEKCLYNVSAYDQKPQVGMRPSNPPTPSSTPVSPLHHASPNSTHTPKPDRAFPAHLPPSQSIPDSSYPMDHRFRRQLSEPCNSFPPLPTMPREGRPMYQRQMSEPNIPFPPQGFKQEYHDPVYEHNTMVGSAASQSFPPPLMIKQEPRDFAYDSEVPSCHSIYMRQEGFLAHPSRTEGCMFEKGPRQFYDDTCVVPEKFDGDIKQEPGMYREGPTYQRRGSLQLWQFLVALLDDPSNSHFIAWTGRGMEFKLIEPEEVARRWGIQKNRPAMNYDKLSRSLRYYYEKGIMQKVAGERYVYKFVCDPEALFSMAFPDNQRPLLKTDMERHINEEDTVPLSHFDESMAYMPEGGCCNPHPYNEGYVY
Procedure, shortened: as §1

Question: Which results are given for TGGATG?
Answer: binding signal [1]: 1.33 fold enrichment (6-mer frequency, TF over GST control); binding signal [2]: 1.37 fold enrichment (6-mer frequency, TF over GST control); binding signal [3]: 1.47 fold enrichment (6-mer frequency, TF over GST control); binding signal [4]: 1.32 fold enrichment (6-mer frequency, TF over GST control); binding signal [5]: 1.48 fold enrichment (6-mer frequency, TF over GST control); binding signal [6]: 1.5 fold enrichment (6-mer frequency, TF over GST control); binding signal [7]: 1.37 fold enrichment (6-mer frequency, TF over GST control); binding signal [8]: 1.64 fold enrichment (6-mer frequency, TF over GST control); binding signal [9]: 1.49 fold enrichment (6-mer frequency, TF over GST control); binding signal [10]: 1.35 fold enrichment (6-mer frequency, TF over GST control); binding signal [11]: 1.42 fold enrichment (6-mer frequency, TF over GST control); binding signal [12]: 1.52 fold enrichment (6-mer frequency, TF over GST control); binding signal [13]: 1.46 fold enrichment (6-mer frequency, TF over GST control); binding signal [14]: 1.49 fold enrichment (6-mer frequency, TF over GST control); binding signal [15]: 1.23 fold enrichment (6-mer frequency, TF over GST control); binding signal [16]: 1.49 fold enrichment (6-mer frequency, TF over GST control); binding signal [17]: 1.65 fold enrichment (6-mer frequency, TF over GST control); binding signal [18]: 1.45 fold enrichment (6-mer frequency, TF over GST control); binding signal [19]: 1.54 fold enrichment (6-mer frequency, TF over GST control)
